Among the data in PubChem BioAssay (EPA / NIEHS) are AC50 and outcome values, retold here.

The structures appear in SMILES notation. Calls of active or inactive are those of the source. Rule for the calls: active = hit-call score of the fitted dose curve at least 0.9, where 1 is the maximum; inactive = score below 0.9.

Read-out in this assay: CD69, CD69 (gene 969)
Put plainly: BSK_SAg_CD69: BioMAP Diversity Plus: SAg Assay for CD69 Biomarker Activity (AID 2283089). The conditions noted are these: primary human HUVEC with PBMC; actives raise or lower the signal. The method, then:
BSK_SAg is a cell-based, multiplexed-readout assay that uses umbilical vein endothelium and peripheral blood mononuclear cells, a human vascular primary cell co-culture, with measurements taken at 24 hours after chemical dosing in a 96-well plate.BSK_SAg_CD69 is one of 10 assay component(s) measured or calculated from the BSK_SAg assay. It is designed to make measurements of enzyme-linked immunosorbent assay, a form of binding reporter, as detected with fluorescence intensity signals by Enzyme-linked immunosorbent assay technology.Data from the assay component BSK_SAg_CD69 was analyzed into 1 assay endpoint. This assay endpoint, BSK_SAg_CD69, was analyzed with bidirectional fitting relative to DMSO as the negative control and baseline of activity. Using a type of binding reporter, gain or loss-of-signal activity can be used to understand changes in the signaling as they relate to the gene CD69. Furthermore, this assay endpoint can be referred to as a primary readout, because this assay has produced multiple assay endpoints where this one serves a signaling function. To generalize the intended target to other relatable targets, this assay endpoint is annotated to the cytokine intended target family, where the subfamily is inflammatory factor.
The levels of cell surface (or secreted, indicated by the prefix "s") biomarker endpoints were measured by ELISA. Overt cytotoxicity to cells in confluent adherent cultures (all systems other than the BT system) was assessed by measuring total protein levels using sulforhodamine B (SRB) staining in parallel cultures at the time of biomarker measurements, indicated as SRB endpoints. For proliferation assays for adherent cell types, individual cell types are cultured at sub-confluence and relative cell numbers quantified by SRB staining at time points optimized for each system (48 h: 3C and CASM3C systems; 72 h: BT and HDF3CGF systems; 96 h: SAg system). SRB was performed by staining cells with 0.1% SRB after fixation with 10% TCA and reading wells at 560 nm.Viability and proliferation of PBMC (T cells) was quantified by Alamar Blue reduction for the SAg and BT systems. For PBMC viability (referred to as PBMC Cytotoxicity within the assay endpoint names), cells were plated (75,000/well in a 96-well plate) and then chemical samples added for 1 h before addition of activators, SEB and TSST-1 (20 ng/mL final concentration each). Cells were incubated for 90 h. Then, Alamar Blue (20 uL/well) (Invitrogen, Cat DAL1100) was added for 6 h, and the plates were read with a fluorescence microplate reader at 546/580 nm (excitation/emission). For PBMC proliferation, cells were plated and activated as above but incubated for only 16 h prior to addition of Alamar Blue. Plates were read after 6 h.
The AC50 is the concentration giving half of the maximal activity seen. Take `C=CCc1cc(S(=O)(=O)c2ccc(O)c(CC=C)c2)ccc1O`: the AC50 is 24.3 µM (active). On to `O=S(=O)(O)CCC(F)(F)C(F)(F)C(F)(F)C(F)(F)C(F)(F)C(F)(F)F`, for which the result was inactive. Still for that read-out and setting: the entry for `c1ccc2ncccc2c1` is “inactive”; for `CC[C@H](C)C(=O)O[C@H]1C[C@H](O)C=C2C=C[C@H](C)[C@H](CC[C@@H](O)C[C@@H](O)CC(=O)O)[C@H]21` it is “inactive”.

On to `NC(N)=O`, for which the result was inactive.

`CC(=O)c1ccccc1`: the result was inactive. Still for that read-out and setting: the entry for `COCc1nnc(-c2ccc[n+]([O-])c2)n1-c1c(Cl)c(Cl)cc2[nH]c(=O)c(=O)[nH]c12` is “inactive”; for `O=c1[nH]cnc2c1ncn2[C@H]1CC[C@@H](CO)O1` it is “inactive”. `CC(C)CCCCCCOC(=O)C1CCCCC1C(=O)OCCCCCCC(C)C` (stereo not given): the result was inactive. For `CCCCCCCCCCCCCCO`, the half-maximal activity concentration (AC50) is 30.6 µM (active). Take `O=C1CN(N=Cc2ccc([N+](=O)[O-])o2)C(=O)N1`: the result was inactive.

On to `CCCCC(CC)C(=O)OCCOCCOCCOC(=O)C(CC)CCCC` (stereo not given), for which the outcome was inactive. As to `CC(C)C(=O)Nc1ccc([N+](=O)[O-])c(C(F)(F)F)c1`, the AC50 was 20 µM (active). Consider `CNC(C)=O`, for which the outcome was inactive. On the same count and under the same terms, as for `OCCOCCOCCO`, the entry is “inactive”.

With `O=C(O)c1cccc(C(=O)O)c1`, the outcome was inactive. `CCc1cccc(CC)c1N`: the outcome was inactive. As to `CC(C)c1nnc2ccc(-c3ocnc3-c3cc(F)ccc3F)cn12`, the AC50 was 3.59 µM (active). For `CC(C)CC(C)O` (stereo not given), the outcome was inactive. Turning to `CCN(CC)C(=S)SSC(=S)N(CC)CC`, the AC50 was 20 µM (active). In the case of `CCOc1ccc2[nH]cc(C(=O)NCc3ccccc3)c(=O)c2n1`, the result was inactive.

For the molecule `O=C(O)[C@H](O)[C@@H](O)C(=O)O`, the result was inactive. Take `CCCCCCCC/C=C\CCCCCCCC(=O)OC[C@@H](O)[C@H]1OC[C@H](O)[C@H]1O`: the result was inactive. With `CCCOc1ccc(S(=O)(=O)N2CCN(CC)CC2)cc1-c1nc2c(CC)n(Cc3ccccn3)nc2c(=O)[nH]1`, the outcome was inactive. With `CCCc1ccccc1`, the result was inactive. The same measure, in the same setting: the entry for `OCCC(F)(F)C(F)(F)C(F)(F)C(F)(F)F` is “inactive”; for `FC(F)C(F)(F)COCC1CO1` (stereo not given) it is “inactive”. Regarding `COc1cc2c(c(OC)c1OC)-c1ccc(OC)c(=O)cc1[C@@H](NC(C)=O)CC2`, the AC50 is 0.505 µM (active).

Regarding `CCCCCCCCCC`, the outcome was inactive. The same measure, in the same setting: as for `O=C(Cl)C(F)(F)C(F)(F)C(F)(F)C(=O)Cl`, the entry is “inactive”; as for `OC[C@H]1O[C@@](CO)(O[C@H]2O[C@H](CO)[C@@H](O)[C@H](O)[C@H]2O)[C@@H](O)[C@@H]1O`, “inactive”. Still for that read-out and setting: the entry for `CCCCCCCC1CCC(=O)O1` (stereo not given) is “inactive”. Consider `c1ccc(C(O[C@@H]2CCCN(CCc3ccc4c(c3)OCO4)C2)c2ccccc2)cc1`, for which the half-maximal activity concentration (AC50) is 30.3 µM (active). `c1ccc2c(c1)-c1cccc3c1c-2cc1ccccc13`: the outcome was inactive. The same measure, in the same setting: as for `NC(=O)N1c2ccccc2C=Cc2ccccc21`, the entry is “inactive”.

With `Cc1nccn1-c1ccc(Sc2cccc(C3(C(N)=O)CCOCC3)c2)cc1`, the AC50 is 6.87 µM (active). As for `OC(CCl)CCl`, the outcome was inactive. With `O=S(=O)(O)c1ccc(N=Nc2c(O)ccc3cc(S(=O)(=O)O)ccc23)cc1`, the outcome was inactive.

Regarding `CC1(C)C(=O)N(Cl)C(=O)N1Cl`, the result was inactive. As to `NC(=O)NN=Cc1ccc([N+](=O)[O-])o1`, the result was inactive.
